# Bioassay records as filed in PubChem BioAssay.
# Compounds with a hit are over-represented: about 2.4% of the library has one in this group of screens.
# GLS inh: glutaminase GLS (human) inhibition. AID 624170. Potency, µM (doses to about 45.5 µM), usual class: inhibitors. 0.21% of 410,000 active. GLS enzymatic activity, qHTS titration
# Target sequence (O94925 whole entry, looked up): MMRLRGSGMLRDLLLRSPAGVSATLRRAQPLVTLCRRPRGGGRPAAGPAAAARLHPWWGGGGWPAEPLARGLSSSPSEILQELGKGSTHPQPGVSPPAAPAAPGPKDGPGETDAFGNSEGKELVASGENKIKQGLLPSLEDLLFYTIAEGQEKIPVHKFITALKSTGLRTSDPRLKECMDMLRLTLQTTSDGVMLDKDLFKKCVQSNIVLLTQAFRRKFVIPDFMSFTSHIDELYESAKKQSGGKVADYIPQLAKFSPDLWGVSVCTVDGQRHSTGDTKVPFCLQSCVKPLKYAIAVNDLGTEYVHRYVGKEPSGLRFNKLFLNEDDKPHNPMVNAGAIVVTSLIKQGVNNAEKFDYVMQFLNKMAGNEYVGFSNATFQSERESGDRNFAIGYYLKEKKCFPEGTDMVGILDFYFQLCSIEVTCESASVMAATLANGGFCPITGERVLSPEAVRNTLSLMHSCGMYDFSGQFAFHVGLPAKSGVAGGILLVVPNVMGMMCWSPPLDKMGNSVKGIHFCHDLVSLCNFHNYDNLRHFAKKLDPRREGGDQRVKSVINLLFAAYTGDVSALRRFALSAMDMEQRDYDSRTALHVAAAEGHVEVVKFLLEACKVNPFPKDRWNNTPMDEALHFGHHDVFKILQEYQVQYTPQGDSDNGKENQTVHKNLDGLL
#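 Enzyme dispensed in phosphate buffer (45 mM, pH 8.2, 0.02% Tween-20), compounds pinned in, then 1 mM L-glutamine solution and the glutamate oxidase–HRP–Amplex Red mix added; fluorescence read immediately and again after 30 min at room temperature.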
# POLI inh: blocks human DNA polymerase iota activity. 1% of 390,000 active. AID 588590. Pol iota fluorescent replication assay, 10 min. Q9UNA4. Potency, µM (titrated, usually from 115 µM), hits mostly inhibitors
#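 Fluorescent replication assay read twice, at 0 min and 10 min after adding 50 nM (final) substrate. Enzyme (10 nM) and compounds were first incubated 15 min at room temperature; enzyme-free buffer wells were negative controls.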
# APE1 inh: blocks human APE1 abasic DNA cleavage; P27695; recombinant APE1, TAMRA/BHQ-2 abasic DNA cleavage fluorescence; Potency, µM (top dose mostly 65.8 µM), actives largely listed as inhibitors; 0.35% of 350,000 active; AID 2517; further: nearly all actives have a fitted effect of over 55% in size
#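 Kinetic fluorescence read (525 ex/598 em nm, three reads 60 s apart) of AP-site incision; signal = third minus first read. Enzyme 0.75 nM, dual-labelled THF duplex 50 nM, compound preincubation 15 min RT.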
# POLK inh: inhibitors of human DNA polymerase kappa | purified Pol kappa, fluorescent DNA synthesis assay, 10 min | Potency, µM (highest dose often 107 µM), actives largely listed as inhibitors | 0.53% of 400,000 active | AID 588579
#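 10 nM Pol kappa was preincubated with compounds for 15 min at room temperature. Reaction started with 50 nM (final) substrate. Fluorescence read kinetically at 0 and 10 min.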
# Pol beta inh: inhibitors of human DNA polymerase beta. 1.3% of 340,000 active. Potency, µM (doses to about 114 µM), actives largely listed as inhibitors. Pol beta primer extension/strand displacement, fluorescence kinetic
#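 Reaction started by 50 nM substrate onto compound-treated Pol beta (10 nM, 15 min preincubation, room temperature); plates read at 0 min and 10 min. Normalized concentration-effect data fitted by four-parameter Hill equation.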
# Pol eta inh: inhibitors of human DNA polymerase eta; Potency, µM (titrated, usually from 114 µM), usual class: inhibitors; recombinant Pol eta, fluorescent DNA replication assay; 1.2% of 390,000 active; Q9Y253
#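 Pol eta (10 nM) was preincubated with compounds for 15 min at room temperature, after which fluorescent replication substrate (50 nM final) was added to start the reaction. Fluorescence was read kinetically at 0 and 10 min.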
# Numbers stand for hits; n = inactive; u = inconclusive; x = no result given; [ ] = remark or other dose. The call rests on the fitted dose curve; in most records, active means well fitted curve in the direction sought with a large enough effect; inconclusive means small, poorly fitted or top-dose-only effect, or another doubt; inactive means no such curve, though single readings can be large; an effect the other way counts as inactive or inconclusive.
SMILES,GLS inh,POLI inh,APE1 inh,POLK inh,Pol beta inh,Pol eta inh
O=C(OCC1OC(n2ncc(=O)[nH]c2=O)C(OC(=O)c2ccccc2)C1OC(=O)c1ccccc1)c1ccccc1 (stereo unspecified),n,u,n,u,u,89µM
COc1cc(/C=N/Nc2nnc3c(n2)[nH]c2ccccc23)ccc1O,u,39.8µM,n,n,u,u
Cn1c(NCc2cccnc2)nc2c1c(=O)n(Cc1ccccc1F)c(=O)n2C,u,n,n,n,n,n
Cc1ccc(S(=O)(=O)Cc2ccc(C(=O)NCc3ccc4c(c3)OCO4)o2)cc1,n,u,u,u,5.6µM,n
CC1(C(=O)O)NCCc2cc(O)c(O)cc21 (stereo unspecified),x,x,5.6µM,u,x,x
CC(=O)c1sc2nc(C)cc(C)c2c1N,n,n,n,n,n,n
Cc1ccc(/C=c2/sc3nnc(-c4ccccc4Cl)n3c2=O)o1,n,u,u,n,40µM,14µM
CCSc1nc(N)c(NC(=O)c2ccc(Br)o2)c(=O)[nH]1,n,n,n,n,n,n
CSc1ccccc1NC(=O)COc1ccc(Cl)cc1Cl,n,n,u,n,n,n
CC(=O)c1ccc(N2CCN(c3ccc(C(N)=O)cc3[N+](=O)[O-])CC2)cc1,n,n,n,n,n,n
COc1cccc2sc3ccc(NCc4ccc5c(c4)OCO5)cc3c(=O)c12,n,16µM,n,79µM,u,n
Cc1cccc(-c2ccc(C=Nc3c(C)n(C)n(-c4ccccc4)c3=O)o2)c1,n,n,n,n,n,n
Cn1c(=O)c2[nH]c(NCCCN3CCOCC3)nc2n(C)c1=O,n,n,n,n,89µM,n
CCC1(c2ccc(Cl)cc2)NC(=O)N(CC(=O)N2CCN(C(=O)c3ccco3)CC2)C1=O (stereo unspecified),n,n,n,n,x,n
O=C(COc1ccccc1/C=C1\SC(=O)NC1=O)Nc1ccccc1,n,u,n,n,n,18µM
COc1ccc2c(CC(=O)NCc3ccc4c(c3)OCO4)coc2c1,n,u,n,u,18µM,50µM
Cc1sc2nc(CN3CCCCC3)nc(Nc3ccc4c(c3)OCCO4)c2c1C,n,n,n,n,79µM,n
CNC(=S)N/N=C/c1ccc(-c2ccc(Cl)c([N+](=O)[O-])c2)o1,n,n,u,n,8.91µM,n
O=C(c1ccco1)N1CCN(c2nc3ccccc3c(=O)n2-c2ccccc2)CC1,n,n,n,n,n,n
CC(C)(C)c1ccc(/C=N/Nc2nncn2N)cc1,u,3.2µM,u,n,n,n
O=C(COC(=O)CCCNC(=O)c1ccc(Cl)cc1)NCc1ccccc1Cl,n,n,n,n,n,n
Cc1cc2c(c(=O)n1Cc1ccccc1)C1O[C@](c3ccsc3)(Cc3ccccc31)O2,x,x,n[12.4 µM],x,n[22.9 µM],x
CN(C(=O)CSc1nc(-c2ccc(C(C)(C)C)cc2)c(C#N)c(=O)[nH]1)C1CCCCC1,n,u,n,n,u,35µM
CC(=O)Nc1ccc(S(=O)(=O)Oc2cccc(/C=C3\SC(N)=NC3=O)c2)cc1,18µM,n,n,n,n,n
NNC(=O)c1cc2c(ccc3ccccc32)o1,22µM,n,n,n,n,n
SMILES,GLS inh,POLI inh,APE1 inh,POLK inh,Pol beta inh,Pol eta inh
[S-]c1nnc(-c2ccc(Br)cc2)n1-c1ccccc1.[Zn+2],n,2.8µM,n,n,n,n
CCCCNC(=S)Nc1ccc(F)cc1,n,n,n,n,n,n
O=C(C1CCCN(S(=O)(=O)c2ccc(Br)s2)C1)N1CCN(c2ccccc2F)CC1 (stereo unspecified),n,n,x,n,n,n
O=C(O)COc1ccccc1/C=N/Nc1ccc(S(=O)(=O)Nc2ccc(Cl)cc2)cc1[N+](=O)[O-],u,u,u,u,u,28µM
CCOC(=O)c1ccc(N2C(=O)C3CC=CCC3C2=O)cc1 (stereo unspecified),n,89µM,n,n,n,n
CCCc1ccc(OCc2ccc(C(=O)O)o2)c(OC)c1,n,n,n,u,u,u
